Results: publication PMC13494018
Values without a mark were called inactive. The rule behind the calls is not given here.

B1: d8r1_design_ppi_877_dldesign_0_cycle0_af2pred (protein)
chain: ALRAATEALLAEAERLREEILELGRAAESESVRNFAEGVAREVERLIAEAKAAAADPEAALALAQAALRTAREGLAGVRALTAAKAE
B2: d8r1_design_ppi_1212_dldesign_0_cycle1_af2pred (protein)
chain: AAALAEKLVATALAIGDAVLKKYPEAFGAKLAAARALIAADPVAGIRALGEAAAEVAPAEIAPGIRSMLNAIADRAAELLA
B3: d8r1_design_ppi_723_dldesign_0_cycle0_af2pred (protein)
chain: GGKSIAEIARIHGARTAAAVLAETGDAAAAAKIKAVAEKAAKEIEKASDNYDKMAEIFRKMVEEIEKITAAAKAAAA
B4: d8r1_design_ppi_1086_dldesign_0_cycle1_af2pred (protein)
chain: AAAAVAAAAAAGGEAAMAEFLDLSNPEQGKELKDKAAAKVAALAAANPAVAAQINAAYNAQLARGKALAAEARADK
B5: d8r1_design_ppi_763_dldesign_0_cycle1_af2pred (protein)
chain: MEKAKELAAKGDALEEEAAKATPEEAAKLYREASKYYAEAARLLLPLGDENPEIGKVVKELMAKASASYQKAVALEA
B6: d8r1_design_ppi_290_dldesign_0_cycle0_af2pred (protein)
chain: SREEAERLKEEIERLAREGIAGDAETAARAMREIHELAIRSTELDPEDAAEVNQKAAEAMLRVGDAREAMLAA
B7: d8r1_design_ppi_1413_dldesign_0_cycle1_af2pred (protein)
chain: GSLLEELAKKEEELKDEEKMLKAHENALEIGIKKAEEDPAKGAKILENLAKNAEAAAKKASPEIAKKFKELAERAKKAAKEAKKKAA
B8: d8r1_design_ppi_178_dldesign_0_cycle1_af2pred (protein)
chain: ATEAVAQAIVLAAKRAAALPNAATAVANLAALVALLIEDPRVAEGAVEGAKEAAKALEAAGRTEEAKALLSAAEAAVAETAAKRA
B9: d8r1_design_ppi_1231_dldesign_0_cycle1_af2pred (protein)
chain: MTEEEMAALVQAARDAAKAAAAAAGPAVAPTMAAMVALAEEERDNPGELESIAQSVATAAARAVAAAAAAA
B10: d8r1_design_ppi_1032_dldesign_0_cycle0_af2pred (protein)
chain: SEEEENKEKAEALEKAAKNTTAIGDEKAAKDAAGKEKGAKAYNGAAALYEAAAKVSSPERAKEFKAKAAEAKAKAAAAQAAAAA
B11: d8r1_design_ppi_888_dldesign_0_cycle1_af2pred (protein)
chain: ATEEEKEKLKKLVEELLKAGKEGTVEEAKKAAEKLVEAAKKASLEAVLAGIAEVAKAAAELAKVNPEAAEVAREAAIELAKIALEKAD
B12: d8r1_design_ppi_433_dldesign_0_cycle0_af2pred (protein)
chain: SEEEERKEIEEEGRAMARALRTSARHHAELAKKDPAAGRAAFDADAAAIRAGATPEQQPLVDAAVAEGRALLDAVEAAL
B13: d8r1_design_ppi_156_dldesign_0_cycle1_af2pred (protein)
chain: MEEEKKKEEEEQKEAERMAKALENAIDAIEARVKAAPAAEQPALAKAADNAAAAADVLKKKDPELGQKVKDRANAVLAAARAK
B14: d8r1_design_ppi_860_dldesign_0_cycle1_af2pred (protein)
chain: DEAYELAAKALAEAAKLRAAADAALAAAGAAGAVEAAALFTAAVKVLEETAKKLKELGSSLGDFTAAAAEREAARAAARIAAALA
B15: d8r1_design_ppi_480_dldesign_0_cycle0_af2pred (protein)
chain: SEEEERRRRAEEAADEIVAAAKADPAAAAALAAEFVATSSEEERRLLANILAQKAFEDDAGLTALRAFSLALAEAVA
B16: d8r1_design_ppi_136_dldesign_0_cycle1_af2pred (protein)
chain: SAAEEAARKSLFAVADSILAANLARAKAAAAAGDAAAAAAALQNTRDGGEMVTKMALARGDEETAAELAARFAAAAAEIAAILAA
B17: d8r1_design_ppi_1444_dldesign_0_cycle0_af2pred (protein)
chain: MEELLARIEEALKRAKEVLKEAKKYSPGAEAIAKAALEAAERALALARAGPERAAEAERELRAAENAIAAAEKLLEA
B18: d8r1_design_ppi_80_dldesign_0_cycle1_af2pred (protein)
chain: ETPEEKANALFRAFNNVATYAAAKVPALAAAAAAAIAASADPAKLGAAAAAFAAAAAATPAAAALGTSAQAIADKAVATAK
B19: d8r1_design_ppi_1358_dldesign_0_cycle1_af2pred (protein)
chain: AAAESAALAAALAALRKTEVGPFARQYIIYRLLAQVAEAKGDEETAKRAKAKAEELAKAYPEAAAAADAALALAQAALAA
B20: d8r1_design_ppi_1247_dldesign_0_cycle1_af2pred (protein)
chain: SSNKETSKLIREAMKIIGESLAAARAAVAAGDKAAAQAAVDAGVAKIEELAKKSKDPATKETLLKLAENLRRQGARVIA
B21: d8r1_design_ppi_460_dldesign_0_cycle1_af2pred (protein)
chain: DETGERKATALAAISATVAAAKAAIDANAADPAAAQAALDAAKKALAAIAAKSGLPSVKGVAETAAKKLAAYATAVAAAAA
B22: d8r1_design_ppi_655_dldesign_0_cycle0_af2pred (protein)
chain: SDAKAAAQAAKNGAESATEKANEYEAKGKATGDKALLAKAKTLYDSAATLYAFGTKESGGEYQANLDAAKAKAAAAAALLA
B23: d8r1_design_ppi_480_dldesign_0_cycle1_af2pred (protein)
chain: SAAAATEAKAKAWAAEIIAAAKADPAAAAALATEVVATASEEEIRTLLNILAQQAFKSPDGLTALTAVSAAVAARYA
B24: d8r1_design_ppi_1301_dldesign_0_cycle1_af2pred (protein)
chain: AENEADFNALKRVAQSILDRAAELAAAGADRALVERLAASAVQAAELAAEEGTPEEGAALIAETRAAVAAVLAA
B25: d8r1_design_ppi_271_dldesign_0_cycle1_af2pred (protein)
chain: ADAALAALIAEAAQAAYDDGPRGIAALAGALLRAFPSLSAETLAAIIAATAADPAAAAALIAALAAAHPEAAPALAAELRALLAELA
B26: d8r1_design_ppi_473_dldesign_0_cycle1_af2pred (protein)
chain: STAEYLAQQQAALDATLAALDAAAAAVRTSAAGKALGDAAKKAMEIAKKLPVSVQLAVAQNQLAALQAAL
B27: d8r1_design_ppi_978_dldesign_0_cycle1_af2pred (protein)
chain: MKHLEEQRKAAEKVAEKAAKEAEKEIAKVVSEEEAKKLAEKLKEQSKTSNELLVEKHKDLPVEEIEKLAERNAKGLALRALAIAKE
B28: d8r1_design_ppi_217_dldesign_0_cycle1_af2pred (protein)
chain: GDAVMEAAAAISNAAAAAIAAAKADPAKADEALAAATATAKALADATGKPLVKAVAKGATARVAAVAAAVKAAA
B29: d8r1_design_ppi_1429_dldesign_0_cycle0_af2pred (protein)
chain: SSLESEERLRRMAEGIAERTLRVVERLAKEDLETARRAAENTRGLLAKLGPVAAKIGEETWERAEAILAAIA
B30: d8r1_design_ppi_312_dldesign_0_cycle1_af2pred (protein)
chain: ALEEALRATAALVGTASQILAKEDPALAKEVAARILATAVKDPAEAAKLLKEVAKEAKERGWPAAEYYAAAAEALKAAAEA
B31: d8r1_design_ppi_1034_dldesign_0_cycle1_af2pred (protein)
chain: DQAFTDAAAAAKALAAIPKYKALGDSLAARVAALAAAAAAARAAGAADPATAAEDAAAAAALAAAAKNIGDFAKAMLKAIEEDE
B32: d8r1_design_ppi_1245_dldesign_0_cycle0_af2pred (protein)
chain: SVAEQRAELAAIVDRTLAAAAAEDPRAAGRAGAAELARLLARSSDEVKPAANAAIAAFNTLIRDPAAGAAALEAVRAELA
B33: d8r1_design_ppi_705_dldesign_0_cycle0_af2pred (protein)
chain: MTPSTRAMLHIGRANAAAQALAADPAAAAAAVAEEMAAAAREAAKASPEVREQNLRAMDAAVAALKAANPAVGAAARAAMEEELARL
B34: d8r1_design_ppi_1486_dldesign_0_cycle0_af2pred (protein)
chain: SEELEKAKEEARKARERLLRLAEEAAAVDPAVAAAGRNAAAGAEKLISTGSLGSARAGKAIAEAAARRAEAVLAAAAAA
B35: d8r1_design_ppi_1459_dldesign_0_cycle1_af2pred (protein)
chain: EKAEKLRKLAKKLKELGKKIAEGDEEEAKKAAKEAAKAAREAGKISPQGKTLEYLGKKTEEAAKAGDKKTAASLADAAAALMEALAD
B36: d8r1_design_ppi_259_dldesign_0_cycle1_af2pred (protein)
chain: AAAAARLATALANAIAGTNTIKKASTAKSASQFLAASTDRLATLYAADPALVAKLRAAAAAAKAGVDAGLAAAKEALAAATAAG
B37: d8r1_design_ppi_179_dldesign_0_cycle0_af2pred (protein)
chain: STAARNAAAGIAAAAKENPKSGAKLGKGAIDVLAKKDKKEAAEAAKLAAEQAKAAGKEEVAKEMEELAKKVEAEI
B38: d8r1_design_ppi_660_dldesign_0_cycle1_af2pred (protein)
chain: EQAELEALAAAAKAAAAQAYALALASRAQAPAAYAALQQAFALAAQLPEEVAAELKAAAAQALADGLLAREKAE

Molecular target: PDL1, Q9NZQ7
Sequence (Q9NZQ7 whole entry): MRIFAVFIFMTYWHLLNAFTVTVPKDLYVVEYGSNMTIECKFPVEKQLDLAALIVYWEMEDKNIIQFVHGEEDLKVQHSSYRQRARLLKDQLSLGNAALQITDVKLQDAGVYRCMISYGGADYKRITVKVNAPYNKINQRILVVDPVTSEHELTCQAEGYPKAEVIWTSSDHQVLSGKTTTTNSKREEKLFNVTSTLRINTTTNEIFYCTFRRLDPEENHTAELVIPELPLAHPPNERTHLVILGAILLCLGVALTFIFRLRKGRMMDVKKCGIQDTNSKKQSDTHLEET

Binder | binding in a display sort
B1 | not found
B2 | not found
B3 | not found
B4 | not found
B5 | not found
B6 | not found
B7 | not found
B8 | not found
B9 | not found
B10 | not found
B11 | not found
B12 | not found
B13 | not found
B14 | not found
B15 | not found
B16 | not found
B17 | not found
B18 | not found
B19 | binds (active)

Binder | binding in a display sort
B20 | not found
B21 | not found
B22 | not found
B23 | not found
B24 | not found
B25 | not found
B26 | not found
B27 | not found
B28 | not found
B29 | not found
B30 | not found
B31 | binds (active)
B32 | not found
B33 | not found
B34 | not found
B35 | not found
B36 | not found
B37 | not found
B38 | not found
